The values that follow come from PMC7862700, “An all-to-all approach to the identification of sequence-specific readers for epigenetic DNA modifications on cytosine”.

Common to all, as to experiment: DAPPL (digital affinity profiling via proximity ligation, sequencing); 10 mM Tris-HCl pH 7.5, 50 mM NaCl, 1 mM DTT, 4% glycerol, room temperature, 30 min; GST-TFs on glutathione beads, 16-mer random dsDNA library, 0.1% formaldehyde crosslink after washing; high values mean tight binding
For one assay, the target named is T1, FLI1 (Homo sapiens, UniProt Q01543 1-452).
T1 sequence: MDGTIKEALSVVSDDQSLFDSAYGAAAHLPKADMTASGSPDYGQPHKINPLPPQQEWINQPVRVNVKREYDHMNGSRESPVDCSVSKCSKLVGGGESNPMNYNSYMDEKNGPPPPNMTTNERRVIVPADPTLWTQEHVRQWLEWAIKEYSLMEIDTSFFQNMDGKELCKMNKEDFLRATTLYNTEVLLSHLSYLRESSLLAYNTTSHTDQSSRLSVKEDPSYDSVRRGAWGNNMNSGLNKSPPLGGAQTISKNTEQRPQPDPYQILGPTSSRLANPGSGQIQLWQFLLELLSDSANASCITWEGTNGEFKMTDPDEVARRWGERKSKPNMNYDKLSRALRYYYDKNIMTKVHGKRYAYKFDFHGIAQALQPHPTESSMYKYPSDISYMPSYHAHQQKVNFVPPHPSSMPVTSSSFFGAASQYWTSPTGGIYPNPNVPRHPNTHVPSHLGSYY
The note with it: protein: recombinant; tags: N-terminal GST; dsDNA, one strand shown. The method in brief:
(§1)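 Binding signal is each hexamer's read frequency for a factor divided by its frequency in the tag-only sample. The factors were GST-fused human transcription factors from yeast, captured on glutathione beads, DNA-barcoded and pooled with that sample. Pools were incubated with 200 nmole of a random double-stranded 16-mer DNA library in Tris/NaCl/DTT/glycerol buffer at room temperature for 30 min, then washed, crosslinked with 0.1% formaldehyde, proximity-ligated with BsaI/T4 ligase (1 h, 37 °C), PCR-amplified and sequenced on an Illumina NextSeq500.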

A further assay has as its target T2, ELK1 (Homo sapiens, UniProt P19419 1-428).
T2 sequence: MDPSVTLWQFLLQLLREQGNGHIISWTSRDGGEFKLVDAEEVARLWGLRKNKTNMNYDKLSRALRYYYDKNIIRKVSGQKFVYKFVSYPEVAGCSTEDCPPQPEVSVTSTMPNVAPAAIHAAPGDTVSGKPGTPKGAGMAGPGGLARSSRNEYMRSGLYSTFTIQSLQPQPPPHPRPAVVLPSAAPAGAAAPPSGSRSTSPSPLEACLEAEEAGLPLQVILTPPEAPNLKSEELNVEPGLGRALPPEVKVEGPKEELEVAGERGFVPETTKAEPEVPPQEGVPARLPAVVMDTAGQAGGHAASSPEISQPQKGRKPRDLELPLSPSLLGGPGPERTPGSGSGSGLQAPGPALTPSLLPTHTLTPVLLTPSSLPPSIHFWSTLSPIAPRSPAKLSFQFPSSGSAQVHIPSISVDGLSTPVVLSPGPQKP
The note with it: protein: recombinant; tags: N-terminal GST; dsDNA, one strand shown. The method in brief: as §1

Another assay addresses T3, GABPA (Homo sapiens, UniProt Q06546 1-454).
T3 sequence: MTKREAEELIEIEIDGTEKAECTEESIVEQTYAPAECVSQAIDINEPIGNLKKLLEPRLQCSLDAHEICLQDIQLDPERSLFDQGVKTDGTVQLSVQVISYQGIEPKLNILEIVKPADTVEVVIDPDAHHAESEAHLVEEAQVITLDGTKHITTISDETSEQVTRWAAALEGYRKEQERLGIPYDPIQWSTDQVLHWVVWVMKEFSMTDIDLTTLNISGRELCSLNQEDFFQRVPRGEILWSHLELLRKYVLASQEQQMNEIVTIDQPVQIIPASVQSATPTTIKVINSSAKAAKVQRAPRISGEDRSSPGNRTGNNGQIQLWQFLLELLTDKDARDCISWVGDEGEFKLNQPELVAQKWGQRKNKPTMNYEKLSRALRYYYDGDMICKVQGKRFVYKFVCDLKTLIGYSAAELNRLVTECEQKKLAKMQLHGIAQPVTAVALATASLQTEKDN
Particulars: protein: recombinant; tags: N-terminal GST; dsDNA, one strand shown. The method in brief: as §1

The next assay deals with T4, ERG (Homo sapiens, UniProt P11308 1-479).
T4 sequence: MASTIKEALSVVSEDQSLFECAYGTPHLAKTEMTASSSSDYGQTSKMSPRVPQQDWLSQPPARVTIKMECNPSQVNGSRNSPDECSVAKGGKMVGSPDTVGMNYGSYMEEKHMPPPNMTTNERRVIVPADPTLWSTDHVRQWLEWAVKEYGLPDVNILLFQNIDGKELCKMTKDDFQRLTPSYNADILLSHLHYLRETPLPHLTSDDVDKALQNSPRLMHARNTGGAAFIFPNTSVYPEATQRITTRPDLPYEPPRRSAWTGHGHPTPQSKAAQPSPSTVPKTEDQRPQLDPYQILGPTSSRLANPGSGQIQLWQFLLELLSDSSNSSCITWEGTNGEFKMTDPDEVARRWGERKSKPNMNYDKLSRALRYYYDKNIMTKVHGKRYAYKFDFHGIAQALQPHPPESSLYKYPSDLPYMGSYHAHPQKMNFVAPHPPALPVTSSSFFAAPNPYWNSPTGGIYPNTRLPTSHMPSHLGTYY
Particulars: protein: recombinant; tags: N-terminal GST; dsDNA, one strand shown. An outline of the steps:
as §1

In another assay the target is ELF1 (Homo sapiens, UniProt P32519 1-619). Particulars: protein: recombinant; tags: N-terminal GST; dsDNA, one strand shown. An outline of the steps:
as §1

Another assay concerns the target T5, EHF (Homo sapiens, UniProt Q9NZC4 1-300).
T5 sequence: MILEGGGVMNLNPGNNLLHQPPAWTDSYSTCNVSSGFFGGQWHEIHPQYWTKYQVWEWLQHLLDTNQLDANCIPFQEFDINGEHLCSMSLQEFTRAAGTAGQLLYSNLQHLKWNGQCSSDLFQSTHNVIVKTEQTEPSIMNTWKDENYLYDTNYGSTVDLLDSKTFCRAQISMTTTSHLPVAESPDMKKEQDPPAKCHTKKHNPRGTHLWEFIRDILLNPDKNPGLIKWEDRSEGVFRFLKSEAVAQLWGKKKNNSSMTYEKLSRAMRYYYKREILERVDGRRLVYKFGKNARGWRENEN
The note with it: protein: recombinant; tags: N-terminal GST; dsDNA, one strand shown. The method in brief:
as §1

The next assay addresses SPI1 (Homo sapiens, UniProt P17947 1-270). Particulars: protein: recombinant; tags: N-terminal GST; dsDNA, one strand shown. The method in brief: as §1
The next assay deals with SPIB (Homo sapiens, UniProt Q01892 1-262). Particulars: protein: recombinant; tags: N-terminal GST; dsDNA, one strand shown. An outline of the steps: as §1
Sequence of SPIB (Q01892 whole entry): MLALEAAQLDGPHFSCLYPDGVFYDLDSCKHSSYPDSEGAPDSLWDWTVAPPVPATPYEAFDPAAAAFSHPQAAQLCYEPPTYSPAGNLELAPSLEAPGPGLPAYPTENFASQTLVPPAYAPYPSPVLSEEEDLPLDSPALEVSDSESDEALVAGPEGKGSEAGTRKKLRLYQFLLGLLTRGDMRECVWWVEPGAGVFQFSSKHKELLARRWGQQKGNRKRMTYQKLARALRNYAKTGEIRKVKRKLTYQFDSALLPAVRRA
Another assay deals with T6, FEV (Homo sapiens, UniProt Q99581 1-238).
T6 sequence: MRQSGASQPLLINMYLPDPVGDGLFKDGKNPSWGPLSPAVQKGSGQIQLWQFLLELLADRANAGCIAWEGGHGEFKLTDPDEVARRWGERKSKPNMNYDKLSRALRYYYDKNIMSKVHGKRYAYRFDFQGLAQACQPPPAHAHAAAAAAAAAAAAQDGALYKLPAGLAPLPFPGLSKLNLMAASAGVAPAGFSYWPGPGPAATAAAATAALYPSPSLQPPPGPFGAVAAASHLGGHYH
The note with it: protein: recombinant; tags: N-terminal GST; dsDNA, one strand shown. The method in brief: as §1

A further assay addresses ETV5 (Homo sapiens, UniProt P41161 1-510). Particulars: protein: recombinant; tags: N-terminal GST; dsDNA, one strand shown. An outline of the steps: as §1
In the next assay the target is HSF1 (Homo sapiens, UniProt Q00613 1-529). The note with it: protein: recombinant; tags: N-terminal GST; chain copies: 3; dsDNA, one strand shown. The method in brief:
as §1

The next assay addresses T7, SPIC (Homo sapiens, UniProt Q8N5J4 1-248).
T7 sequence: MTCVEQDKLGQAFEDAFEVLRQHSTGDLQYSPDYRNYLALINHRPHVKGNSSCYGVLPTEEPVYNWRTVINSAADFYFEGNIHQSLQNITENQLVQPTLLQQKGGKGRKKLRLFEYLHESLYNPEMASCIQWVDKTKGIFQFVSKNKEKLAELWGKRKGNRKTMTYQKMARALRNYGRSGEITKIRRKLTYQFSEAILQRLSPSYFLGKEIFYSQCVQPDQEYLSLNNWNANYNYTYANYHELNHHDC
The note with it: protein: recombinant; tags: N-terminal GST; dsDNA, one strand shown. The method in brief: as §1

A further assay addresses ELF4 (Homo sapiens, UniProt Q99607 1-663). Particulars: protein: recombinant; tags: N-terminal GST; dsDNA, one strand shown. The method in brief:
as §1

The target in a further assay is T8, ELK4 (Homo sapiens, UniProt P28324-2 1-405).
T8 sequence: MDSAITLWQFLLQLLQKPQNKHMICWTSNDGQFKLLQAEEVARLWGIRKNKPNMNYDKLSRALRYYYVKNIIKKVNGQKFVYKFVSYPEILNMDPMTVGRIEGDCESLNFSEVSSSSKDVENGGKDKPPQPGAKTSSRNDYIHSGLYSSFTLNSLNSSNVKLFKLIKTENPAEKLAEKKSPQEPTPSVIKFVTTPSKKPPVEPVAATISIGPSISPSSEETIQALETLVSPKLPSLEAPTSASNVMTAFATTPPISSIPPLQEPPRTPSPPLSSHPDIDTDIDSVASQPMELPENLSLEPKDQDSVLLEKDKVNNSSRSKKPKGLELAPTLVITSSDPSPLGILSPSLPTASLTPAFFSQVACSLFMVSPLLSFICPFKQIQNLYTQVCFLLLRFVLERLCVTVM
The note with it: protein: recombinant; tags: N-terminal GST; dsDNA, one strand shown. An outline of the steps: as §1

The target of another assay is T9, ETV2 (Homo sapiens, UniProt O00321 1-342).
T9 sequence: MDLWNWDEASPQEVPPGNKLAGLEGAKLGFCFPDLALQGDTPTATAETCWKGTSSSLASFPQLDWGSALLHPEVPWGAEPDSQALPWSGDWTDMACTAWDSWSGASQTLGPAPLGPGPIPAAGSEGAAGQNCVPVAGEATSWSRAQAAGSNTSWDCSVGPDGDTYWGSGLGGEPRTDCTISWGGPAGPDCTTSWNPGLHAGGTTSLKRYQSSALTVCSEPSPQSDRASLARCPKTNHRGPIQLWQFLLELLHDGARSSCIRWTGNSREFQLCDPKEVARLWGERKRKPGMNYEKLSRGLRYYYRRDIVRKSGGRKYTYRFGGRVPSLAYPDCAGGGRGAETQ
The note with it: protein: recombinant; tags: N-terminal GST; dsDNA, one strand shown. The method in brief:
as §1

In the next assay the target is CRX (Homo sapiens, UniProt O43186 1-299). The note with it: protein: recombinant; tags: N-terminal GST; dsDNA, one strand shown. An outline of the steps:
as §1

For the next assay, the target named is ETV1 (Homo sapiens, UniProt P50549 1-477). The note with it: protein: recombinant; tags: N-terminal GST; dsDNA, one strand shown. The method in brief:
as §1

Sequence of ELF4 (Q99607 whole entry): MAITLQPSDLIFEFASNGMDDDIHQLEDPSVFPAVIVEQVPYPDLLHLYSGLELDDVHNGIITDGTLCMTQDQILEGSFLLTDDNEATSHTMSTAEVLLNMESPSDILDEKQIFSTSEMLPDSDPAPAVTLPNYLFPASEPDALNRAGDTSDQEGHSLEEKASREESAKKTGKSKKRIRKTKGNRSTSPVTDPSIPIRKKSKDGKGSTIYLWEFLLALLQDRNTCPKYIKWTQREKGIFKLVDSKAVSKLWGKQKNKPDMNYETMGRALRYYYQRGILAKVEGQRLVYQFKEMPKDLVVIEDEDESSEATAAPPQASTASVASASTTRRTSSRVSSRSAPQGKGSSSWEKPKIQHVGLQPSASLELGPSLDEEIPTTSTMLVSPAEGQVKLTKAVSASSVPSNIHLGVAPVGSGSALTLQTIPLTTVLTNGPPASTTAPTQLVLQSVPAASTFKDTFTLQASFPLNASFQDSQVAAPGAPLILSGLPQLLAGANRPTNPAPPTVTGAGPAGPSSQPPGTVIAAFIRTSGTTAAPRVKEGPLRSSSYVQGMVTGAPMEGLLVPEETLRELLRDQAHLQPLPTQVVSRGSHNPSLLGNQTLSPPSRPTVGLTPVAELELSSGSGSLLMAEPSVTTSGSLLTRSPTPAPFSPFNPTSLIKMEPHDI
Sequence of HSF1 (Q00613 whole entry): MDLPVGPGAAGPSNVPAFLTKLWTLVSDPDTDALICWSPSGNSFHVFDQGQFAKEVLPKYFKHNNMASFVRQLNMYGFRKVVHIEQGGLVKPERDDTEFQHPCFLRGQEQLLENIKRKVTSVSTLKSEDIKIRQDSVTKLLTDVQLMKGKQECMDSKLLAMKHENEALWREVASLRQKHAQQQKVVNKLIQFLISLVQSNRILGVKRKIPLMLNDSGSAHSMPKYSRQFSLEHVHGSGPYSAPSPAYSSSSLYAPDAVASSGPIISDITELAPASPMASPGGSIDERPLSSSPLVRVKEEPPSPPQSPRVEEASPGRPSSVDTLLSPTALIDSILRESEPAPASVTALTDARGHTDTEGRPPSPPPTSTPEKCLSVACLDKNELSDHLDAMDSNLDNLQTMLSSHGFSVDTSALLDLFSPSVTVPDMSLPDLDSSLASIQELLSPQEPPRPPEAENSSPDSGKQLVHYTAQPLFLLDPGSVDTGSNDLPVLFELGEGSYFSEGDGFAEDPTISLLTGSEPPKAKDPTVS
Sequence of ETV5 (P41161 whole entry): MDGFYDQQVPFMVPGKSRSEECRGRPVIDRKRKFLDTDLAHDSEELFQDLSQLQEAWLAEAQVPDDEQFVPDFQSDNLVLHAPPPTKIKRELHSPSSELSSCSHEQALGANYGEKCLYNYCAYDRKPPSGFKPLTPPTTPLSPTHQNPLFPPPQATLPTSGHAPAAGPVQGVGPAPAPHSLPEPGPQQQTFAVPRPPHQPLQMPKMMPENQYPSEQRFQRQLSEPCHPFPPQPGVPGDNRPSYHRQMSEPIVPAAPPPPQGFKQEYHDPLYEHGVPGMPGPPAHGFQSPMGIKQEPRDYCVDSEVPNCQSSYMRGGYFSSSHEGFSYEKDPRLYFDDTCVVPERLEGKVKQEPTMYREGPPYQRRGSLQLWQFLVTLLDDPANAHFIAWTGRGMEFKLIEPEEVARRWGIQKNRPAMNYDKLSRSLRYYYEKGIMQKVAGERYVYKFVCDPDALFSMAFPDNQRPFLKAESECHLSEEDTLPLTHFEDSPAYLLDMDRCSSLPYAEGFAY
Sequence of ETV1 (P50549 whole entry): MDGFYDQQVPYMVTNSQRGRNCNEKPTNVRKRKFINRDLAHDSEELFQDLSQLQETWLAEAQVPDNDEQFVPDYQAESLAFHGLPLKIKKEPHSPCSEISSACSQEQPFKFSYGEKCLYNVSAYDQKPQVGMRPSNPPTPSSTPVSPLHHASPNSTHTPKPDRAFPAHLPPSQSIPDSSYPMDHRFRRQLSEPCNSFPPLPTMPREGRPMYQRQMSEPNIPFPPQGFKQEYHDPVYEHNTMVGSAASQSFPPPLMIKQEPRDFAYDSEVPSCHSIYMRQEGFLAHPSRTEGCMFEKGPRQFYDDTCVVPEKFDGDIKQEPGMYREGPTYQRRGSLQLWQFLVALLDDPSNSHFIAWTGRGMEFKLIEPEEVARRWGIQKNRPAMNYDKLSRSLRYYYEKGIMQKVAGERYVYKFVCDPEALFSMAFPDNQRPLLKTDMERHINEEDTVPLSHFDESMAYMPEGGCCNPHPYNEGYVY
Sequence of CRX (O43186 whole entry): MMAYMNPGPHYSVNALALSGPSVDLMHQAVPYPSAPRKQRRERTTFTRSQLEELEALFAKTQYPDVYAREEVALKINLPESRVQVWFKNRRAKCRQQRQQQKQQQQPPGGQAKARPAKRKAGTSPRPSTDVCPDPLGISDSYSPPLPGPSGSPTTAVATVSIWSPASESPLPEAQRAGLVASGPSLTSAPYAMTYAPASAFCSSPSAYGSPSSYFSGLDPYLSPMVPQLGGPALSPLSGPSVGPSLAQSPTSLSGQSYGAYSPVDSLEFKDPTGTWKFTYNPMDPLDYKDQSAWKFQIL
Sequence of ELF1 (P32519 whole entry): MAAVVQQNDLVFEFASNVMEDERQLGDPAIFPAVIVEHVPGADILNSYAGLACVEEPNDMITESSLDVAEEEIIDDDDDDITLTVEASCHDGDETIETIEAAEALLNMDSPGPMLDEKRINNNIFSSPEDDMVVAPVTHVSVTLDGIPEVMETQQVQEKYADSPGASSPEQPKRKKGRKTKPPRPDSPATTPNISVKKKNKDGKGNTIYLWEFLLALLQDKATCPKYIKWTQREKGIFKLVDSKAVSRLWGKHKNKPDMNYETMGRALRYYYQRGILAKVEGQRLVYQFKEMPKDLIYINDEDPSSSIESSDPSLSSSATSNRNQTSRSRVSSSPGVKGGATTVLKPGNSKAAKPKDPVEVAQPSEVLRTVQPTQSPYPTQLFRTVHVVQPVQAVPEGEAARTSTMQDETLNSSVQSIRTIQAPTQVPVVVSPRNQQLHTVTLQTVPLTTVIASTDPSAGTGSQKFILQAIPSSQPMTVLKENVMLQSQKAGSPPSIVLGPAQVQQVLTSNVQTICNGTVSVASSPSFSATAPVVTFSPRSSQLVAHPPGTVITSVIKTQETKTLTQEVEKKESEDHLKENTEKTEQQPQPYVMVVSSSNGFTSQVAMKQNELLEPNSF

In the case of GAAAAG, the binding signal was 1.05 fold enrichment (6-mer frequency, TF over GST control) with FLI1; 1.01 fold enrichment (6-mer frequency, TF over GST control) in the assay with ELK1; 1.07 fold enrichment (6-mer frequency, TF over GST control) with GABPA; 1.06 fold enrichment (6-mer frequency, TF over GST control) with ERG; 1.04 fold enrichment (6-mer frequency, TF over GST control) with ELF1; 1.11 fold enrichment (6-mer frequency, TF over GST control) with EHF. Besides, the binding signal was 1.3 fold enrichment (6-mer frequency, TF over GST control) with SPI1; 1.14 fold enrichment (6-mer frequency, TF over GST control) with SPIB; 1.04 fold enrichment (6-mer frequency, TF over GST control) with FEV; 1.02 fold enrichment (6-mer frequency, TF over GST control) in the assay with ETV5; 1.22 fold enrichment (6-mer frequency, TF over GST control) in the assay with HSF1; 1.1 fold enrichment (6-mer frequency, TF over GST control) with SPIC. The binding signal with ELF4 is 1.05 fold enrichment (6-mer frequency, TF over GST control); with ELK4, 1.01 fold enrichment (6-mer frequency, TF over GST control); with ETV2, 1.11 fold enrichment (6-mer frequency, TF over GST control); in the assay with CRX it was 1.01 fold enrichment (6-mer frequency, TF over GST control); in the assay with ETV1 it was 1.15 fold enrichment (6-mer frequency, TF over GST control).
